# RN4220 kill: growth inhibition of S. aureus RN4220, primary screen, OD600 | 16 h | inhibition, % (concentration not given with the values) | 0.33% of 330,000 active | AID 1259311, 2017; in the data active = inhibition above about 85%
# Mtb hypoxia inh: PubChem AID 1159583 | M. tuberculosis hypoxia-regulated fluorescent reporter, fluorescence | fluorescence inhibition, % (test concentration not listed) | 0.1% of 300,000 active; in the data active = fluorescence inhibition mostly above about 23%, no sharp cut-off; inactive = mostly below about 17%
# ugtP null kill: growth inhibition of ugtP-null S. aureus, primary screen, RN4220 ugtP deletion, OD600 | 16 h | growth inhibition, % (concentration not given with the values) | 0.54% of 330,000 active | AID 1259309, 2017; in the data active = growth inhibition above about 68%
# BioA inh: M. tuberculosis BioA enzyme inhibitors, primary screen, biochemical, plate reader, single point, HTS; purified M. tuberculosis BioA enzyme; 0.096% of 360,000 active; AID 602481, 2012; inhibition, % at 9.99 µM; 7,8-diaminopelargonic acid synthase BioA (Mycobacterium tuberculosis); in the data active = inhibition above about 40%
# TcdB GH inh: TcdB glycohydrolase inhibitors, primary screen, biochemical, single point, plate reader. Toxin B (Clostridioides difficile), P18177. TcdB glycohydrolase enzymatic assay. inhibition, % at 9.99 µM. 0.24% of 350,000 active; in the data active = inhibition above about 10%
# Y pestis TopoI: Yersinia pestis topoisomerase I inhibitors, primary screen, biochemical, cleavage product accumulation, plate reader, single point | 0.064% of 360,000 active | Y. pestis Topo-I cleavage product accumulation | activity, % at 10 µM | DNA topoisomerase I (Yersinia pestis CO92) | AID 504884, 2011; in the data active = activity above about 50%, passing the limit was not always enough
# A number is an active result; i = inactive; nt = no result shown. Most compounds without a hit are left out; they make up all but 0.75% or so of the library.
SMILES,RN4220 kill,Mtb hypoxia inh,ugtP null kill,BioA inh,TcdB GH inh,Y pestis TopoI
O=[N+]([O-])c1ccc(-c2ccc(C=NNc3nc(NCc4ccccc4)nc(N4CCOCC4)n3)o2)cc1,i,i,i,nt,nt,nt
COC(=O)c1ccc(Oc2ccc(C(C)(C)C)cc2)c([N+](=O)[O-])c1,i,i,95,nt,nt,i
CCOCCCn1c(=O)c2ccccc2n2c(=S)[nH]nc12,i,i,i,i,25,i
O=C(CCNC(=O)c1ccc([N+](=O)[O-])cc1)NN=Cc1ccc(F)cc1,i,i,i,nt,nt,nt
Cc1ccc(C(=O)NN=Cc2ccc([N+](=O)[O-])s2)cn1,i,nt,87.6,nt,nt,nt
COc1ccc(C=NN2CCN(C)CC2)cc1OC,i,nt,i,nt,nt,nt
COc1ccccc1/C=N/NC(=O)CC(=O)NCc1ccccc1,nt,nt,nt,i,11,i
C=CCC(CC(=O)NCCO)C(=O)NC(COC(=O)C(CC=C)Cc1ccc(F)cc1)Cc1ccccc1 (centres undefined),i,i,i,nt,nt,nt
COc1ccc(C(NC(=O)c2cc(OC)ccc2OC)c2ccccc2)cc1 (centres undefined),i,i,i,i,i,50
CC(C)(C)c1ccc(C(=O)NNC(=S)NC(=O)c2cccnc2)cc1,i,i,i,i,i,i
O=C(NC1CCCC1)c1cccc2c1C(=O)c1ccc(C=Cc3ccccc3)cc1S2(=O)=O,i,i,i,nt,nt,nt
COc1cc(/C=C/c2ccc3c(Br)cc(Br)c(O)c3n2)ccc1O,99,i,100,i,i,i
OCCC1CC(O)C(O)[C@@]2(OCc3ccccc32)O1 (some centres undefined),i,i,i,nt,nt,nt
O=C(O)C1=CC(c2ccc(C(F)(F)F)cc2)CC(OCCCCO)O1 (centres undefined),i,i,i,nt,nt,nt
C[C@@H]1C=C[C@](Cc2ccccc2)(C(=O)NCC2CC2)N1C(=O)c1ccccc1,nt,nt,nt,i,11,i
CCOC(=O)C1C2COc3ccc(Br)cc3C2N2C(=O)N(c3ccc(Br)cc3)C(=O)[C@]12C (some centres undefined),i,i,i,nt,nt,nt
COc1cc(/C=C/C(=O)OCC(=O)NC(=O)NC(C)C)ccc1O,i,i,i,i,12,i
Nc1ccc(C(=O)O)cc1[N+](=O)[O-],i,i,i,i,i,i
COc1ccc(Cc2c(-c3ccc(F)cc3)nc3ccc(C)cn23)c(C)c1,nt,nt,nt,nt,i,nt
O=C1N=c2ccccc2=C1c1c(O)[nH]c2c(C(F)(F)F)cccc12,96,i,98,i,i,i
CC(C)Sc1cc(N2CCOCC2)nc(-c2ccccc2)n1,i,i,98,nt,nt,i
O=C1CCNCCN1C(CO)c1ccccc1 (centres undefined),i,i,i,nt,nt,nt
CCCCCCCCCCCCCCCCn1cc[n+](CC(C)=O)c1,100,i,101,nt,nt,i
CCC(=O)N1CC2(CC(c3cccc(NC(=O)CC(c4ccccc4)c4ccccc4)c3)=NO2)CC1C(N)=O (centres undefined),i,i,i,nt,nt,nt
CCOC(=O)c1c(C(F)(F)F)cc(-c2ccc(F)cc2)nc1C,i,i,94,nt,nt,i
SMILES,RN4220 kill,Mtb hypoxia inh,ugtP null kill,BioA inh,TcdB GH inh,Y pestis TopoI
Cc1ccc(NC2=Nc3ccccc3N3C2=Nc2c(c(C)nn2-c2ccccc2)C3c2ccc(O)c(O)c2)cc1 (centres undefined),i,i,98,i,nt,i
COc1cc(-c2cc(C(=O)Nc3ccncc3)c3ccccc3n2)cc(OC)c1OC,i,22,i,i,i,i
COC(=O)c1sc(C(C)(C)C)cc1CSc1ccccc1,i,i,83.7,nt,i,i
CCN(CC)C(=O)C(=O)NN=Cc1cccc(Br)c1,i,i,i,nt,nt,nt
O=C1OC(CN(Cc2ccccc2)Cc2ccccc2)CN1N=Cc1ccc([N+](=O)[O-])o1 (centres undefined),i,i,100,i,i,i
Cc1cc(N2C(=O)C(O)=C(C(=O)c3ccco3)C2c2ccc(O)cc2)no1 (centres undefined),i,i,i,i,nt,i
CCCCCc1ccc(OCCOCCn2c[n+](C)c3ccccc32)c(CCCCC)c1,100.5,i,100.6,nt,nt,i
N#C/C(=C\c1cccc(O)c1)C(=O)N1CCCCC1,i,i,i,i,i,i
COC(=O)C(C)NC(=O)C=Cc1ccc(OC)cc1 (centres undefined),i,i,i,nt,nt,nt
C#CCN(C[C@@H](CC(C)C)NC(=O)OC(C)(C)C)S(=O)(=O)c1ccc(Br)cc1F,nt,nt,nt,i,i,53.2
COc1cc(C2OCC3C(c4ccc5c(c4)OCO5)OCC23)ccc1O (centres undefined),i,i,i,nt,nt,nt
COc1ccc(-c2ccc3c(c2)[C@H]2[C@H](CCN2C(=O)C2CC2)[C@@H](CO)N3C)cc1,nt,nt,nt,i,15,nt
Cc1cccc(NC2=Nc3ccccc3N3C2=Nc2c(c(C)nn2-c2ccccc2)C3c2ccc(O)c(O)c2)c1 (centres undefined),i,i,97,nt,nt,i
Cc1cc(C(C)(C)CC(C)(C)C)ccc1OCCOCC[N+](C)(C)Cc1ccccc1,101,i,100,i,i,i
COc1cccc(C2=NN(C(=O)c3cccs3)C(O)(C(F)(F)F)C2)c1 (centres undefined),91,i,i,nt,i,i
CC(=O)c1ccc2c(c1)c(C#N)c1ccccc1[n+]2[O-],i,42,i,i,i,i
CC(=NNS(=O)(=O)c1ccc(C)cc1)[C@H]1C[C@@H]1c1ccccc1,i,i,i,nt,nt,nt
O=C1CC(N(CCc2ccccc2)C(=S)Nc2ccccc2)C(=O)N1c1ccc(Br)cc1 (centres undefined),98,i,98,i,i,i
CNC(=O)C[C@@H]1CC[C@H]2[C@H](COc3ccc(NS(=O)(=O)c4ccccc4C)cc3C(=O)N2C)O1,nt,nt,nt,i,11.5,nt
CC(C)Sc1cc(N2CCCC2)nc(-c2ccccc2)n1,i,i,i,nt,nt,i
CC(NC(=O)c1nc[nH]c1C(=O)NCc1ccccc1)c1ccccc1 (centres undefined),i,i,i,nt,nt,nt
CCc1ccc(NC(=O)C2=CC(c3ccc(OC)cc3)=NS(=O)(=O)N2C)cc1,i,i,i,i,76,i
COC(=O)C1=C(c2ccc(F)cc2OCc2ccccc2)CC2CCC1N2C(=O)N1CCC(O)(c2ccc(Cl)cc2)CC1 (centres undefined),i,i,i,nt,nt,nt
CCn1cc(C(=O)O)c(=O)c2cc(F)c(N3CCN(C(=S)NC(=O)c4ccc(OC)cc4)CC3)cc21,99,i,99,i,i,i
COc1ccc(-c2noc(-c3ccccc3F)n2)cc1,i,i,i,i,i,i
Cc1nc2ccc(Cl)cc2nc(C)c1=NO,i,i,i,nt,nt,nt
CC(=O)NS(=O)(=O)c1ccc(Nc2ccc([N+](=O)[O-])c3nonc23)cc1,i,38.3,i,nt,i,i
O=C(CC1CCCCC1)Nc1ccccc1-c1ccccc1,i,i,i,nt,i,i

# Source: PubChem BioAssay (several laboratories)
